Data on three compounds can be found in PubChem BioAssay AID743365 (National Center for Advancing Translational Sciences (NCATS), 2014).

The experiment is described as follows: qHTS profiling of inhibitors of Plasmodium falciparum (DD2) proliferation (acoustic dispense). As to conditions: P. falciparum Dd2 in erythrocytes, SYBR Green DNA, 72 h; at 49.8 µM (top of the series) unless noted.
The compound `CCc1nc(N)nc(N)c1-c1ccc(Cl)cc1` registered a parasite growth, lower = inhibition of 79.6%.

Regarding `Cc1ccc([N+](=O)[O-])cc1S(=O)(=O)N(C)N=Cc1cnc2ccc(Br)cn12`, the parasite growth, lower = inhibition was 6.06%.

Take `Cn1c2ccccc2c2c3c(c4c5ccccc5n(CCC#N)c4c21)CNC3=O`: the parasite growth, lower = inhibition was 70.2%.
